Values joined by “and” are separate entries in the source; they are usually repeats but may differ in a detail not shown here. Identical values can stand only once. Results filed as inconclusive are left out. Active and inactive are the calls of the source. The calls were made as follows, unless noted: active = hit-call score of the fitted dose curve at least 0.9, where 1 is the maximum; inactive = score below 0.9.
Each molecule was assayed against human Thyroid Receptor alpha (THRa1), THRA (gene 7067) (UniProt P10827) (assay: ATG_THRa1_TRANS: Attagene TRANS-FACTORIAL HepG2 Assay for human Thyroid Receptor alpha (THRa1) (AID 2283014; active = hit-call score of the fitted dose curve at least 0.9, where 1 is the maximum)). Settings: not given.
Sequence of human Thyroid Receptor alpha (THRa1), THRA (gene 7067) (P10827 whole entry, looked up, the tested form may be a part): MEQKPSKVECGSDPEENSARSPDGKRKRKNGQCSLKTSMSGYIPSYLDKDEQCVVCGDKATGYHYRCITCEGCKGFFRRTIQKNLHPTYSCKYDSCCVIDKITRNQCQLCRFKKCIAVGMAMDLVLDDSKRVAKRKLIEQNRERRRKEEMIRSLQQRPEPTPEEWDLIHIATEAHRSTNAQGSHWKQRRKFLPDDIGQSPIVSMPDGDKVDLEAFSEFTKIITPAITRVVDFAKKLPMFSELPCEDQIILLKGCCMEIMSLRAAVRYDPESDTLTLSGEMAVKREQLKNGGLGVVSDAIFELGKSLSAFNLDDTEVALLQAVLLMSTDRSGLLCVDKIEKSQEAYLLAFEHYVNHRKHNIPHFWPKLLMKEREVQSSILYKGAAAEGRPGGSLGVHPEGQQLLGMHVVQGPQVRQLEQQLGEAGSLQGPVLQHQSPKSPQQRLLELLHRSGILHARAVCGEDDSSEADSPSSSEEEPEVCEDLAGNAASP
Procedure, shortened: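 HepG2 cells transiently transfected with chimeric NR-Gal4 and GAL4-UAS reporter units, dosed 24 h. Reporter mRNA quantified by RT-PCR, fluorescent labeling, HpaI digestion and capillary electrophoresis; gain-of-signal fit versus DMSO.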
`O=C(CC(=O)C(F)(F)C(F)(F)C(F)(F)F)c1cccs1` was tested, and the outcome was “inactive”. In the case of `Cc1[nH]nc2c1N=C(c1ccccc1Cl)c1cc([N+](=O)[O-])ccc1N2`, the outcome is reported as “inactive”. `CCc1ccccc1O` was tested, and the outcome was “inactive”. `O=C1c2ccc(O)c(O)c2C(=O)c2c(O)ccc(O)c21` was tested, and the AC50 was 13.8 µM (active). `O=C1Cc2ccccc2N1c1c(Cl)cccc1Cl` was tested, and the outcome was “inactive”. For `CC1=CC(=O)c2ccccc2C1=O`, the outcome was “inactive”. For `CCCCCCOC(=O)c1ccc(O)cc1`, the outcome was “inactive”. For `C[N+](C)(CCCNS(=O)(=O)CCC(F)(F)C(F)(F)C(F)(F)C(F)(F)C(F)(F)C(F)(F)F)CC(=O)[O-]`, the outcome was “inactive”. For `CCCCCCCCCCCC(=O)O`, the outcome was “inactive”. In the case of `O=C(NCc1ncc(C(F)(F)F)cc1Cl)c1c(Cl)cccc1Cl`, the outcome is reported as “inactive”. In the case of `Cc1cc(=O)oc2cc(O)ccc12`, the outcome is reported as “inactive”. With `CCOC(=O)CN[C@@H](C(=O)N1CC[C@H]1C(=O)NCc1ccc(/C(N)=N/O)cc1)C1CCCCC1` the outcome was “inactive”. In the case of `O=CC(F)(F)C(F)(F)C(F)(F)F`, the outcome is reported as “inactive”. With `Cc1cccc2c1ccc1ccccc12` the outcome was “inactive”. With `Cc1ccc(C(=O)c2ccccc2)cc1` the outcome was “inactive”. For `CCCCCCc1ccc(N)cc1`, the outcome was “inactive”. For `CCCCCCCCCCCCCC[n+]1ccccc1`, the outcome was “inactive”. With `Clc1ccc2c(Cl)ccnc2c1` the outcome was “inactive”.

These molecules were tested on Interleukin-1 alpha (IL1a), IL1A (gene 3552) (assay: BSK_BE3C_IL1a: BioMAP Diversity Plus: BE3C Assay for Interleukin-1 alpha (IL1a) Biomarker Activity (AID 2283016)). Settings: primary human bronchial epithelial cells; actives raise or lower the signal.
Procedure, shortened: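 BE3C primary human bronchial epithelium; cpd 24 h; IL-1a by ELISA; bidirectional fit vs DMSO; parallel SRB (0.1% SRB, 10% TCA fix, 560 nm) for cytotoxicity.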
For `O=C(CC(=O)C(F)(F)C(F)(F)C(F)(F)F)c1cccs1`, the AC50 was 29.5 µM (active) and 28.9 µM (active). For `Cc1[nH]nc2c1N=C(c1ccccc1Cl)c1cc([N+](=O)[O-])ccc1N2`, the AC50 was 7.77 µM (active). With `O=C1c2ccc(O)c(O)c2C(=O)c2c(O)ccc(O)c21` the outcome was “inactive”. For `O=C(NCc1ncc(C(F)(F)F)cc1Cl)c1c(Cl)cccc1Cl`, the outcome was “inactive”. For `CCOC(=O)CN[C@@H](C(=O)N1CC[C@H]1C(=O)NCc1ccc(/C(N)=N/O)cc1)C1CCCCC1`, the outcome was “inactive”. In the case of `Cc1cccc2c1ccc1ccccc12`, the AC50 is reported as 5.56 µM (active). For `C=CC(=O)OCCC(F)(F)C(F)(F)C(F)(F)C(F)(F)C(F)(F)C(F)(F)C(F)(F)C(F)(F)F`, the outcome was “inactive”. For `Cc1ccc(C(=O)c2ccccc2)cc1`, the outcome was “inactive”.

What follows are molecules tested on Monocyte Chemoattractant Protein-1 (MCP1), CCL2 (gene 6347) (assay: BSK_3C_MCP1: BioMAP Diversity Plus: 3C Assay for Monocyte Chemoattractant Protein-1 (MCP1) Biomarker Activity (AID 2283017)). Settings: primary human endothelial cells (HUVEC); actives raise or lower the signal.
Procedure, shortened: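 Human umbilical vein endothelial cells (3C system) exposed to chemicals for 24 h; MCP-1 quantified by ELISA against the DMSO baseline with bidirectional fitting, and parallel SRB staining used to assess cytotoxicity.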
In the case of `O=C(CC(=O)C(F)(F)C(F)(F)C(F)(F)F)c1cccs1`, the AC50 is reported as 40 µM (active) and 41.2 µM (active). For `Cc1[nH]nc2c1N=C(c1ccccc1Cl)c1cc([N+](=O)[O-])ccc1N2`, the outcome was “inactive”. With `O=C1c2ccc(O)c(O)c2C(=O)c2c(O)ccc(O)c21` the outcome was “inactive”. `O=C(NCc1ncc(C(F)(F)F)cc1Cl)c1c(Cl)cccc1Cl` was tested, and the outcome was “inactive”. `CCOC(=O)CN[C@@H](C(=O)N1CC[C@H]1C(=O)NCc1ccc(/C(N)=N/O)cc1)C1CCCCC1` was tested, and the outcome was “inactive”. In the case of `Cc1cccc2c1ccc1ccccc12`, the outcome is reported as “inactive”. `C=CC(=O)OCCC(F)(F)C(F)(F)C(F)(F)C(F)(F)C(F)(F)C(F)(F)C(F)(F)C(F)(F)F` was tested, and the outcome was “inactive”. With `Cc1ccc(C(=O)c2ccccc2)cc1` the AC50 was 4.38 µM (active).

Each molecule was assayed on Monocyte Chemoattractant Protein-1 (MCP1), CCL2 (gene 6347) (assay: BSK_4H_MCP1: BioMAP Diversity Plus: 4H Assay for Monocyte Chemoattractant Protein-1 (MCP1) Biomarker Activity (AID 2283018)). Settings: primary human endothelial cells (HUVEC); actives raise or lower the signal.
Procedure, shortened: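 ELISA read-out of MCP-1 from human vascular endothelial primary cells taken at 24 hours after compound exposure. Activity was fitted in both directions relative to DMSO, which served as negative control.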
In the case of `O=C(CC(=O)C(F)(F)C(F)(F)C(F)(F)F)c1cccs1`, the AC50 is reported as 23.5 µM (active) and 29.1 µM (active). For `Cc1[nH]nc2c1N=C(c1ccccc1Cl)c1cc([N+](=O)[O-])ccc1N2`, the AC50 was 10.4 µM (active). For `O=C1c2ccc(O)c(O)c2C(=O)c2c(O)ccc(O)c21`, the outcome was “inactive”. With `O=C(NCc1ncc(C(F)(F)F)cc1Cl)c1c(Cl)cccc1Cl` the outcome was “inactive”. `CCOC(=O)CN[C@@H](C(=O)N1CC[C@H]1C(=O)NCc1ccc(/C(N)=N/O)cc1)C1CCCCC1` was tested, and the outcome was “inactive”. With `Cc1cccc2c1ccc1ccccc12` the outcome was “inactive”. In the case of `C=CC(=O)OCCC(F)(F)C(F)(F)C(F)(F)C(F)(F)C(F)(F)C(F)(F)C(F)(F)C(F)(F)F`, the outcome is reported as “inactive”. `Cc1ccc(C(=O)c2ccccc2)cc1` was tested, and the AC50 was 27 µM (active).

These molecules were tested on Human Leukocyte Antigen - DR isotype (HLADR), HLA-DRA (gene 3122) (assay: BSK_3C_HLADR: BioMAP Diversity Plus: 3C Assay for Human Leukocyte Antigen - DR isotype (HLADR) Biomarker Activity (AID 2283019;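 as to outcome: ELISA of cell-surface HLA-DR on HUVEC 24 h after dosing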)). Settings: primary human endothelial cells (HUVEC); actives raise or lower the signal.
Procedure, shortened: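 HUVEC monoculture, HLA-DR measured by ELISA 24 h after chemical dosing. Fitted bidirectionally against DMSO baseline; parallel SRB staining assessed cytotoxicity, with 3C proliferation read by SRB at 48 h.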
With `O=C(CC(=O)C(F)(F)C(F)(F)C(F)(F)F)c1cccs1` the AC50 was 24.1 µM (active) and 24.6 µM (active). In the case of `Cc1[nH]nc2c1N=C(c1ccccc1Cl)c1cc([N+](=O)[O-])ccc1N2`, the AC50 is reported as 3.12 µM (active). `O=C1c2ccc(O)c(O)c2C(=O)c2c(O)ccc(O)c21` was tested, and the outcome was “inactive”. In the case of `O=C(NCc1ncc(C(F)(F)F)cc1Cl)c1c(Cl)cccc1Cl`, the outcome is reported as “inactive”. `CCOC(=O)CN[C@@H](C(=O)N1CC[C@H]1C(=O)NCc1ccc(/C(N)=N/O)cc1)C1CCCCC1` was tested, and the outcome was “inactive”. With `Cc1cccc2c1ccc1ccccc12` the AC50 was 20 µM (active). For `C=CC(=O)OCCC(F)(F)C(F)(F)C(F)(F)C(F)(F)C(F)(F)C(F)(F)C(F)(F)C(F)(F)F`, the outcome was “inactive”. `Cc1ccc(C(=O)c2ccccc2)cc1` was tested, and the AC50 was 28.2 µM (active).

The molecules below were run on Interleukin-8 (IL8), CXCL8 (gene 3576) (assay: BSK_3C_IL8: BioMAP Diversity Plus: 3C Assay for Interleukin-8 (IL8) Biomarker Activity (AID 2283020)). Settings: primary human endothelial cells (HUVEC); actives raise or lower the signal.
Procedure, shortened: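 ELISA read-out of IL-8 from human umbilical vein endothelium, measured 24 h after chemical dosing. Activity is expressed relative to DMSO negative control, with both increases and decreases fitted.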
With `O=C(CC(=O)C(F)(F)C(F)(F)C(F)(F)F)c1cccs1` the AC50 was 15.8 µM (active) and 17.3 µM (active). For `Cc1[nH]nc2c1N=C(c1ccccc1Cl)c1cc([N+](=O)[O-])ccc1N2`, the outcome was “inactive”. In the case of `O=C1c2ccc(O)c(O)c2C(=O)c2c(O)ccc(O)c21`, the outcome is reported as “inactive”. For `O=C(NCc1ncc(C(F)(F)F)cc1Cl)c1c(Cl)cccc1Cl`, the outcome was “inactive”. In the case of `CCOC(=O)CN[C@@H](C(=O)N1CC[C@H]1C(=O)NCc1ccc(/C(N)=N/O)cc1)C1CCCCC1`, the outcome is reported as “inactive”. `Cc1cccc2c1ccc1ccccc12` was tested, and the outcome was “inactive”. In the case of `C=CC(=O)OCCC(F)(F)C(F)(F)C(F)(F)C(F)(F)C(F)(F)C(F)(F)C(F)(F)C(F)(F)F`, the outcome is reported as “inactive”. With `Cc1ccc(C(=O)c2ccccc2)cc1` the AC50 was 15.6 nM (active).

From PubChem BioAssay (EPA / NIEHS)
